miR-122 inh = raises miR-122 sensor activity in Huh7 cells; Huh7 psiCHECK-miR122 Renilla luciferase sensor, 48 h; activation, % at 12.5 µM; 340,000 compounds, 0.14% hits;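 active means mean activation of 30% or more, with every replicate also reaching 30%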;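 further: higher luciferase signal means stronger suppression of miR-122 activity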
Hits are given with their value; . = inactive. Many of the other results were omitted from the sample, so hits are more common in it than they were.

SMILES | miR-122 inh
COc1cccc(-c2cnc3c(c2)C(=O)N([C@H](C)CO)C[C@H](C)[C@H](CN(C)C(=O)Nc2ccccc2F)O3)c1 | .
CO[C@@H]1CN(C)C(=O)c2cc(NC(=O)c3ccc(F)cc3)ccc2OC[C@H](C)N(C)C[C@@H]1C | .
CCOc1ccc(NC(=S)N(CCCN2CCCC2)Cc2cccn2Cc2ccc(Cl)cc2)cc1 | 33
CCCNC(=O)N(C)C[C@@H]1Oc2ncc(C#C[C@H](C)O)cc2C(=O)N([C@@H](C)CO)C[C@@H]1C | .
C[C@H](O)C#Cc1ccc2c(c1)O[C@@H](CN(C)Cc1cccnc1)[C@H](C)CN([C@@H](C)CO)S2(=O)=O | .
Cc1onc(C(=O)N2CCN(C(c3ccccc3)c3ccccc3)CC2)c1[N+](=O)[O-] | 31
C[C@H]1CN([C@@H](C)CO)C(=O)c2cc(-c3ccc(F)cc3)cnc2O[C@@H]1CN(C)C(=O)c1cccnc1 | .
C[C@@H]1CN([C@@H](C)CO)C(=O)c2cc(C3=CCCCC3)cnc2O[C@H]1CN(C)Cc1ccccc1C(=O)O | .
CO[C@@H]1CN(C)C(=O)c2cc(NC(=O)c3ccc(F)cc3)ccc2OC[C@@H](C)N(C)C[C@@H]1C | .
CO[C@H]1CN(C)C(=O)c2ccc(NC(=O)Nc3ccc(Cl)cc3)cc2OC[C@H](C)N(C)C[C@H]1C | .
C/C=C/c1ccc2c(c1)O[C@H](CN(C)C(=O)Cc1cccnc1)[C@H](C)CN([C@H](C)CO)S2(=O)=O | 43
C[C@H]1CN([C@@H](C)CO)C(=O)c2cc(C#CC3(O)CCCC3)cnc2O[C@@H]1CN(C)Cc1cncnc1 | .
CC(C)C#Cc1cnc2c(c1)C(=O)N([C@H](C)CO)C[C@@H](C)[C@@H](CN(C)Cc1ccccn1)O2 | .
C[C@H]1CN([C@@H](C)CO)S(=O)(=O)c2ccc(C#Cc3ccncc3)cc2O[C@@H]1CN(C)C(=O)C1CCCCC1 | .
C[C@H](CO)N1C[C@H](C)[C@@H](CN(C)Cc2ccccc2F)Oc2ncc(/C=C/c3ccccc3)cc2C1=O | .
COc1ccc(C#Cc2ccc3c(c2)O[C@H](CN(C)C(=O)NC2CCCCC2)[C@@H](C)CN([C@H](C)CO)S3(=O)=O)cc1 | .
CN1C(=O)c2cc(NC(=O)c3cccc(F)c3)ccc2OC[C@@H]2O[C@@H](CC(=O)O)CC[C@@H]21 | 86.7
CCC(=O)Nc1cccc(C(=O)/C=C/c2ccccc2)c1 | 36
CCCNC(=O)N(C)C[C@H]1Oc2ncc(C#CCC(C)C)cc2C(=O)N([C@H](C)CO)C[C@@H]1C | .
C[C@@H]1CN([C@@H](C)CO)C(=O)c2cc(-c3cncnc3)cnc2O[C@@H]1CN(C)Cc1cncnc1 | .
C[C@@H]1CN([C@H](C)CO)C(=O)c2cc(-c3ccncc3)cnc2O[C@H]1CN(C)C(=O)Cc1ccccn1 | .
COc1cccc(C#Cc2ccc3c(c2)O[C@@H](CN(C)S(=O)(=O)c2ccccc2F)[C@H](C)CN([C@@H](C)CO)S3(=O)=O)c1 | .
C[C@@H]1CN([C@@H](C)CO)C(=O)c2cc(C#Cc3ccccn3)cnc2O[C@@H]1CN(C)CC1CCOCC1 | .
COc1cc2nc(C3CCC3)n(NC(=O)C3CCCC(OC)C3)c(=O)c2cc1OC (centres undefined) | 34
CCCC(NS(=O)(=O)c1ccc(Br)cc1)C(=O)O (centres undefined) | 36
SMILES | miR-122 inh
C[C@@H]1CN([C@H](C)CO)C(=O)c2cc(-c3ccc(F)cc3)cnc2O[C@H]1CN(C)C(=O)c1ccccn1 | .
COCC#Cc1cnc2c(c1)C(=O)N([C@H](C)CO)C[C@H](C)[C@@H](CN(C)S(=O)(=O)c1cccc(OC)c1)O2 | .
C[C@H](CO)N1C[C@H](C)[C@@H](CN(C)C(=O)C2CC2)Oc2ncc(C#Cc3cccc(F)c3)cc2C1=O | .
C/C=C/c1cnc2c(c1)C(=O)N([C@@H](C)CO)C[C@@H](C)[C@@H](CN(C)CC1CCOCC1)O2 | .
COc1ccc(C(=O)Nc2ccc3c(c2)OC[C@H](C)N(C)C[C@H](C)[C@H](OC)CN(C)C3=O)cc1 | .
CO[C@@H]1CN(C)C(=O)c2cc(NS(=O)(=O)c3ccccc3)ccc2OC[C@H](C)N(C)C[C@H]1C | .
COc1cccc(NC(=O)N(C)C[C@H]2Oc3ncc(C#Cc4ccccc4)cc3C(=O)N([C@H](C)CO)C[C@@H]2C)c1 | .
C[C@@H]1CN([C@H](C)CO)S(=O)(=O)c2ccc(C#Cc3ccncc3)cc2O[C@@H]1CN(C)C(=O)C1CCCCC1 | .
CCCN(C)C[C@H]1Oc2ncc(-c3ccccc3OC)cc2C(=O)N([C@@H](C)CO)C[C@H]1C | .
CCCc1ccc(S(=O)(=O)NCCc2ccncc2)cc1 | 36
CO[C@@H]1CN(C)C(=O)c2cc(NC(=O)Cc3ccccc3)ccc2OC[C@@H](C)N(CCc2ccccc2)C[C@H]1C | .
C/C=C/c1ccc2c(c1)O[C@@H](CN(C)S(C)(=O)=O)[C@H](C)CN([C@@H](C)CO)S2(=O)=O | .
C[C@@H]1CN([C@H](C)CO)S(=O)(=O)c2ccc(-c3ccccc3)cc2O[C@H]1CN(C)S(=O)(=O)c1ccccc1F | .
COCC#Cc1ccc2c(c1)O[C@H](CN(C)C(=O)C1CCOCC1)[C@@H](C)CN([C@H](C)CO)S2(=O)=O | .
COCC#Cc1ccc2c(c1)O[C@H](CN(C)C(=O)C1CCCCC1)[C@H](C)CN([C@@H](C)CO)S2(=O)=O | .
CC(C)C(=O)Nc1ccc2c(c1)C(=O)N(C)[C@H]1CC[C@H](CC(=O)NCc3cccc(F)c3)O[C@H]1CO2 | .
C[C@H]1CN([C@@H](C)CO)C(=O)c2cccc(NC(=O)Nc3ccc(C(F)(F)F)cc3)c2O[C@@H]1CN(C)CC1CCCCC1 | .
CCCC#Cc1cnc2c(c1)C(=O)N([C@H](C)CO)C[C@@H](C)[C@@H](CN(C)C(=O)C1CC1)O2 | .
CCC(=O)N(C)C[C@H]1Oc2cc(C#Cc3cccnc3)ccc2S(=O)(=O)N([C@H](C)CO)C[C@@H]1C | .
CC(C)NC(=O)N(C)C[C@@H]1Oc2cc(C3=CCCCC3)ccc2S(=O)(=O)N([C@H](C)CO)C[C@H]1C | .
O=C(c1cc([N+](=O)[O-])ccc1N1CCOCC1)N1CCN(c2ccccc2)CC1 | .
CN1C(=O)c2cc(NC(=O)c3cccc(F)c3)ccc2OC[C@@H]2O[C@H](CC(=O)Nc3ccccc3)CC[C@H]21 | 55
COc1ccc(/C=N/NC(=O)COc2ccccc2-c2ccccc2)cc1 | .
Cc1ccc(Cn2c(NS(=O)(=O)c3ccccc3)nc3ccccc32)cc1 | .
CCOc1ccc(NS(=O)(=O)c2ccc(NC(=S)NC(=O)C(C)C)cc2)cc1 | .
SMILES | miR-122 inh
C[C@H]1CN([C@@H](C)CO)C(=O)c2cc(-c3cncnc3)cnc2O[C@@H]1CN(C)CC1CCOCC1 | .
C[C@H]1CN([C@@H](C)CO)C(=O)c2cc(/C=C/c3ccccc3)cnc2O[C@H]1CN(C)C(=O)C1CCOCC1 | .
CCCN1C[C@@H](C)[C@H](OC)CN(C)C(=O)c2ccc(NC(=O)COC)cc2OC[C@@H]1C | .
C[C@@H]1CN([C@H](C)CO)S(=O)(=O)c2ccc(C#Cc3ccncc3)cc2O[C@H]1CN(C)C(=O)C1CCCCC1 | .
COCC(=O)N(C)C[C@H]1Oc2cc(C#Cc3cccnc3)ccc2S(=O)(=O)N([C@@H](C)CO)C[C@@H]1C | 55
CSc1cccc(NS(=O)(=O)c2cc(Br)cnc2N)c1 | .
O=C(Cc1ccccc1)N1C[C@@H]2[C@H](c3ccccc31)[C@H](CO)N2C(=O)Nc1ccc(F)cc1 | .

From PubChem
